PubChem BioAssay (Tox21)
“And” between values parts separate entries of the source, which are not always exact repeats. Equal entries are not always repeated. Results filed as inconclusive are left out. Unmarked numbers belong to inactive results. The source made the active and inactive calls. Unless noted, the call rests on the fitted dose curve; in most records, active means well fitted activation curve with a large enough effect in the repeat runs; inconclusive means weak or mixed curves; inactive means no such curve, though single readings can be large or run the other way.

Assay: qHTS assay for small molecule agonists of the p53 signaling pathway (AID 651631; calls by dose curve)
Settings: HCT-116 p53RE-bla reporter, beta-lactamase FRET ratio, 16 h; series mostly up to 73.3 µM; activation: at the top concentration
Method in brief: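 Stably transfected HCT-116 cells (beta-lactamase behind p53 response elements) get compounds after a 5 h settling period; 16 h later at 37 °C, FRET substrate is loaded and fluorescence read after 2 h.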
Further: nearly all actives have a fitted effect of over 15% in size.
On the % scale 0 is the no-effect control and ±100 the full control effect; potency means the concentration at half of the fitted maximal effect.

SMILES	activation	Potency
O=C(O)/C=C/c1cnc[nH]1	-6.47%	
O=c1[nH]cnc2ccccc12	-3.76% [at 95.1 µM]	
CC(=O)OCCc1ccccc1	0.877%	
O=C(O)COC(=O)Cc1ccccc1Nc1c(Cl)cccc1Cl	8.18% [at 34.7 µM]	
CCCCCCCCCCCCC(=O)O	-2.15% [at 95.1 µM]	
Cc1cccc(Oc2ccccc2)c1	-3.86%	
O=C(O)Cc1cc(I)c(Oc2ccc(O)c(I)c2)c(I)c1		4.52 µM (active) and 24.3 µM (active)
O=c1c2ccccc2nnn1CCl	-1.7%	
CC(=O)N(O)CCCCCNC(=O)CCC(=O)N(O)CCCCCNC(=O)CCC(=O)N(O)CCCCCN	1.54% [at 34.7 µM]	
CCN(CC)CCOC(=O)C1(c2ccccc2)CCCC1	-2.32%	
Cc1ccccn1		inactive
CCCOc1ccc2nc(NC(=O)OC)[nH]c2c1		298 nM (active)
CN(C(=O)CCCOc1ccc2[nH]c(=O)ccc2c1)C1CCCCC1	-3.34%	
Cc1ccc(C(=O)C(C)CN2CCCCC2)cc1 (stereo unspecified)	-4.97%	

Assay: qHTS assay for small molecules that induce genotoxicity in human embryonic kidney cells expressing luciferase-tagged ATAD5 (AID 651632)
Settings: HEK293T ATAD5-luciferase induction, 16 h; series mostly up to 83.3 µM; activation: at the top concentration
Method in brief: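 HEK293T cells carrying luciferase-tagged ATAD5 were given compound or DMSO vehicle and incubated 16 hr at 37C, 5% CO2. Luciferase activity was read after 30 min at room temperature with Amplite; a rise signals genotoxic stress.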

SMILES	activation	Potency
CN(C)CC[C@@H](c1ccc(Br)cc1)c1ccccn1	-2.11%	
Cc1occc1S	-3.02%	
CC(C)CCCCCCOC(=O)c1ccc(C(=O)OCCCCCCC(C)C)c(C(=O)OCCCCCCC(C)C)c1	2.07%	
CCN(CC)CCOc1ccc2c(c1)C(=O)c1cc(OCCN(CC)CC)ccc1-2	-4.15%	
CC(=O)OCCc1ccccc1	-1.91%	
O=C(O)COC(=O)Cc1ccccc1Nc1c(Cl)cccc1Cl	-1.49% [at 39.1 µM]	
Oc1ccc(Cc2ccccc2)cc1	2.61%	
NC1CCN(c2nc3c(cc2F)c(=O)c(C(=O)O)cn3-c2ccc(F)cc2F)C1 (stereo unspecified)	5.86%	
CC(C)c1ccc2c(C(C)C)cc(C(C)C)c(S(=O)(=O)O)c2c1	2.12% [at 95.3 µM]	
CCN1CCC[C@H]1CNC(=O)c1c(OC)ccc(Br)c1OC	-2.27%	
O=CNc1ccccc1	-3.14% [at 95.3 µM]	
Cc1cccc(Oc2ccccc2)c1	-2.28%	
O=C(O)[C@@H]1[C@H]2C[C@H]3c4[nH]c5ccccc5c4CCN3C[C@@H]2CC[C@@H]1O	3.42% [at 39.1 µM]	
O=c1c2ccccc2nnn1CCl	2.81%	
O=C(NN1CCCC1)NS(=O)(=O)c1ccc(Cl)cc1	3.64%	
C[C@@H](C1=C(CCN(C)C)Cc2ccccc21)c1ccccn1	1.65%	

SMILES	activation	Potency
CC(=O)N(O)CCCCCNC(=O)CCC(=O)N(O)CCCCCNC(=O)CCC(=O)N(O)CCCCCN	2.29% [at 39.1 µM]	
CCN(CC)CCOC(=O)C1(c2ccccc2)CCCC1	-1.56%	
CC(C)(C)c1ccc(OCC2CO2)cc1 (stereo unspecified)	-1.41% [at 95.3 µM]	
COc1cc(C(C)(C)C)c(O)c(C(C)(C)C)c1	-1.07%	
CCOc1ccc(NC(=O)CC(C)=O)cc1	4.86%	
CC(=O)/C=C/C1C(C)=CCCC1(C)C (stereo unspecified)	-0.721%	
CCCCOC(=O)/C=C\C(=O)OCCCC	2.16% [at 95.3 µM]	
N#CCCNCCC#N	3.64% [at 95.3 µM]	
CCCOc1ccc2nc(NC(=O)OC)[nH]c2c1		1680 nM (active)
O=C1c2cccc(O)c2C(=O)c2c(O)cc(CO)cc21	-3.77%	
CCOC(=O)C1=NN(c2ccccc2)C(=O)C1	-4.86%	
CC(=O)SCc1ccco1	0.757%	
Cc1ccccc1N=Nc1ccc(N=Nc2c(O)ccc3ccccc23)c(C)c1	1.61%	
CCN(CC)C(C)CN1c2ccccc2Sc2ccccc21 (stereo unspecified)	-3.45% [at 39.1 µM]	
Cc1ccc(C(=O)C(C)CN2CCCCC2)cc1 (stereo unspecified)		inactive
O=C(O)Cn1c(C(=O)Nc2nc(-c3ccccc3Cl)cs2)cc2ccccc21	5.59%	
